About 83,000 compounds went through this panel and 20% of them were active in at least one assay; those are over-represented in the sample as a whole.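 Plates (96-well) were seeded with cells, treated with compound at one concentration, and incubated for 48 hours before percent growth was determined.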 Active and inactive are the calls of the source. How the source made its calls: active means growth percent below 10; inactive means the rest.
Experiments:
Assay in all cases: NCI-60 one-dose screen, 48 h (100 = growth as untreated, 0 = no growth, -100 = all killed)
Settings in all cases: 10 µM unless noted
SR leukemia = system: SR leukemia
RPMI-8226 leukemia = system: RPMI-8226 leukemia
OVCAR-8 ovarian = system: OVCAR-8 ovarian
OVCAR-5 ovarian = system: OVCAR-5 ovarian
OVCAR-4 ovarian = system: OVCAR-4 ovarian
SK-OV-3 ovarian = system: SK-OV-3 ovarian
IGROV1 ovarian = system: IGROV1 ovarian
OVCAR-3 ovarian = system: OVCAR-3 ovarian
HS 578T breast = system: HS 578T breast
NCI/ADR-RES ovarian = system: NCI/ADR-RES ovarian
T-47D breast = system: T-47D breast
BT-549 breast = system: BT-549 breast
MDA-MB-435 melanoma = system: MDA-MB-435 melanoma
SW-620 colon = system: SW-620 colon
MCF7 breast = system: MCF7 breast
HCT-116 colon = system: HCT-116 colon
HCC-2998 colon = system: HCC-2998 colon
KM12 colon = system: KM12 colon

Measured: growth

Nc1nc(I)c2ncn(C3OC(CO)C(O)C3O)c2n1 (stereo unspecified)
inactive: SR leukemia 107% | RPMI-8226 leukemia 157% | OVCAR-8 ovarian 112% | OVCAR-5 ovarian 104% | OVCAR-4 ovarian 129% | SK-OV-3 ovarian 100% | IGROV1 ovarian 121% | OVCAR-3 ovarian 112% | HS 578T breast 136% | NCI/ADR-RES ovarian 105% | T-47D breast 94.9% | BT-549 breast 69.7% | MDA-MB-435 melanoma 91.6% | SW-620 colon 114% | MCF7 breast 96.6% | HCT-116 colon 110% | HCC-2998 colon 103% | KM12 colon 115%

O=C(NC1CCOCC1)c1ccc2c(c1)CN(c1ncc(Cc3cccc(-n4cccn4)c3)s1)CC2
inactive: SR leukemia 56.2% | RPMI-8226 leukemia 38.3% | OVCAR-8 ovarian 76.6% | OVCAR-5 ovarian 95.1% | OVCAR-4 ovarian 62.1% | SK-OV-3 ovarian 78.6% | IGROV1 ovarian 89.8% | OVCAR-3 ovarian 78.4% | HS 578T breast 96% | NCI/ADR-RES ovarian 63.5% | T-47D breast 38.9% | BT-549 breast 31.1% | MDA-MB-435 melanoma 76.3% | SW-620 colon 107% | MCF7 breast 56.9% | HCT-116 colon 47.6% | HCC-2998 colon 77% | KM12 colon 84.9%

CCNCCNc1cc(-c2ccc(Cl)cc2)c(C#N)c2nc3ccccc3n12
active: SR leukemia -35.6% | RPMI-8226 leukemia -19.4% | OVCAR-5 ovarian 4.7% | OVCAR-4 ovarian -9.51% | OVCAR-3 ovarian -78.2% | HS 578T breast -36% | T-47D breast -60% | BT-549 breast -33.4% | MDA-MB-435 melanoma -85.7% | SW-620 colon -71.9% | MCF7 breast -22.8% | HCT-116 colon -78% | HCC-2998 colon 4.11%
inactive: OVCAR-8 ovarian 10.7% | SK-OV-3 ovarian 31.5% | IGROV1 ovarian 22.4% | NCI/ADR-RES ovarian 22.6% | KM12 colon 27.8%

COc1ccc(-n2nnc(C(=O)NCCc3c[nH]c4ccc(F)cc34)c2C)cc1
inactive: SR leukemia 82.1% | RPMI-8226 leukemia 93.3% | OVCAR-8 ovarian 98.6% | OVCAR-5 ovarian 101% | OVCAR-4 ovarian 107% | SK-OV-3 ovarian 89.8% | IGROV1 ovarian 107% | OVCAR-3 ovarian 103% | HS 578T breast 96.5% | NCI/ADR-RES ovarian 106% | T-47D breast 89.3% | BT-549 breast 103% | MDA-MB-435 melanoma 101% | SW-620 colon 101% | MCF7 breast 95.7% | HCT-116 colon 93.5% | HCC-2998 colon 106% | KM12 colon 103%

O=C1N(c2ccccc2)C(=S)N[C@]12[C@H](c1ccccc1)C1CCCN1[C@]21C(=O)NC2C=CC(Cl)=C[C@H]21 (stereo partly specified)
inactive: SR leukemia 96% | RPMI-8226 leukemia 73.7% | OVCAR-8 ovarian 78.3% | OVCAR-5 ovarian 117% | OVCAR-4 ovarian 102% | SK-OV-3 ovarian 88% | IGROV1 ovarian 95.1% | OVCAR-3 ovarian 106% | HS 578T breast 83.6% | NCI/ADR-RES ovarian 102% | T-47D breast 79.6% | BT-549 breast 90.2% | MDA-MB-435 melanoma 112% | SW-620 colon 101% | MCF7 breast 99.1% | HCT-116 colon 78.1% | HCC-2998 colon 103% | KM12 colon 100%

O=C1CSC(c2ccccc2)N1c1ccccc1 (stereo unspecified)
inactive: SR leukemia 88% | RPMI-8226 leukemia 100% | OVCAR-8 ovarian 102% | OVCAR-5 ovarian 103% | OVCAR-4 ovarian 104% | SK-OV-3 ovarian 100% | IGROV1 ovarian 112% | OVCAR-3 ovarian 112% | HS 578T breast 86.8% | NCI/ADR-RES ovarian 100% | T-47D breast 103% | BT-549 breast 103% | MDA-MB-435 melanoma 108% | SW-620 colon 94.5% | MCF7 breast 96.6% | HCT-116 colon 99.9% | HCC-2998 colon 115% | KM12 colon 98.4%

CN1C[C@@H](c2ccc(Cl)cc2)[C@]2(NC(=S)N(c3ccccc3)C2=O)[C@@]12C(=O)NC1C=CC(Br)=C[C@H]12 (stereo partly specified)
inactive: SR leukemia 48.2% | RPMI-8226 leukemia 29.3% | OVCAR-8 ovarian 70.1% | OVCAR-5 ovarian 101% | OVCAR-4 ovarian 71.6% | SK-OV-3 ovarian 77.2% | IGROV1 ovarian 56% | OVCAR-3 ovarian 77.2% | HS 578T breast 68.4% | NCI/ADR-RES ovarian 64.3% | T-47D breast 49.5% | BT-549 breast 56% | MDA-MB-435 melanoma 77.4% | SW-620 colon 85.2% | MCF7 breast 51.3% | HCT-116 colon 27.5% | HCC-2998 colon 94.9% | KM12 colon 78.5%

CCOC(=O)c1nnn(C(Cc2ccccc2Cl)C(=O)OCC)c1C (stereo unspecified)
inactive: SR leukemia 93.7% | RPMI-8226 leukemia 96.3% | OVCAR-8 ovarian 96.7% | OVCAR-5 ovarian 106% | OVCAR-4 ovarian 104% | SK-OV-3 ovarian 102% | IGROV1 ovarian 112% | OVCAR-3 ovarian 111% | HS 578T breast 94.3% | NCI/ADR-RES ovarian 107% | T-47D breast 97.6% | BT-549 breast 107% | MDA-MB-435 melanoma 105% | SW-620 colon 98% | MCF7 breast 104% | HCT-116 colon 100% | HCC-2998 colon 109% | KM12 colon 102%

N#Cc1c(-c2ccccc2)nc(SCC2CO2)nc1N1CCOCC1 (stereo unspecified)
inactive: SR leukemia 72.5% | RPMI-8226 leukemia 47.9% | OVCAR-8 ovarian 81.8% | OVCAR-5 ovarian 60.8% | OVCAR-4 ovarian 71.1% | SK-OV-3 ovarian 28.1% | IGROV1 ovarian 38.1% | OVCAR-3 ovarian 61.7% | HS 578T breast 50% | NCI/ADR-RES ovarian 76.2% | T-47D breast 15.4% | BT-549 breast 11.4% | MDA-MB-435 melanoma 69.3% | SW-620 colon 84.4% | MCF7 breast 44.8% | HCT-116 colon 95% | HCC-2998 colon 101% | KM12 colon 87.1%

COc1ccc(/C(C)=C(\c2ccc(Cl)cc2)c2ccc(OCCN3CCCCCC3)cc2)cc1F
inactive: OVCAR-8 ovarian 63.7% | OVCAR-5 ovarian 58.9% | OVCAR-4 ovarian 36% | SK-OV-3 ovarian 71.5% | IGROV1 ovarian 56.8% | OVCAR-3 ovarian 54.9% | HS 578T breast 44.1% | NCI/ADR-RES ovarian 65.7% | T-47D breast 53.6% | BT-549 breast 66.3% | MDA-MB-435 melanoma 52.4% | SW-620 colon 20.3% | MCF7 breast 24.1% | HCT-116 colon 22.9% | HCC-2998 colon 36.9% | KM12 colon 23%
active: SR leukemia -12.6% | RPMI-8226 leukemia -9.96%

O=[N+]([O-])c1ccc2[nH]cc(-c3c4ccsc4cc4[nH]c5ccc([N+](=O)[O-])cc5c34)c2c1
inactive: SR leukemia 10.2% | OVCAR-5 ovarian 10.9% | OVCAR-4 ovarian 35.1% | SK-OV-3 ovarian 15.1% | IGROV1 ovarian 21.9% | HS 578T breast 26.6% | BT-549 breast 24.7% | SW-620 colon 25%
active: RPMI-8226 leukemia 9.85% | OVCAR-8 ovarian 7.43% | OVCAR-3 ovarian -21.3% | NCI/ADR-RES ovarian -14.1% | T-47D breast 7.11% | MDA-MB-435 melanoma -27.6% | MCF7 breast 9.14% | HCT-116 colon 2.78% | HCC-2998 colon 7.3% | KM12 colon 3.79%

O=C(Nc1ccccc1Cl)OCCN1CCOCC1
inactive: SR leukemia 103% | RPMI-8226 leukemia 101% | OVCAR-8 ovarian 107% | OVCAR-5 ovarian 110% | OVCAR-4 ovarian 110% | SK-OV-3 ovarian 112% | IGROV1 ovarian 107% | OVCAR-3 ovarian 105% | HS 578T breast 120% | NCI/ADR-RES ovarian 104% | T-47D breast 101% | BT-549 breast 72.2% | MDA-MB-435 melanoma 107% | SW-620 colon 104% | MCF7 breast 105% | HCT-116 colon 73.8% | HCC-2998 colon 99.6% | KM12 colon 102%

CCN(CC)S(=O)(=O)c1ccc(O)c(NC(=O)c2[nH]c(C)c(C(C)=O)c2CCc2ccc(Cl)cc2)c1
inactive: SR leukemia 32.5% | RPMI-8226 leukemia 28.3% | OVCAR-8 ovarian 37.5% | OVCAR-5 ovarian 92.7% | OVCAR-4 ovarian 15.2% | SK-OV-3 ovarian 37.8% | IGROV1 ovarian 45.5% | OVCAR-3 ovarian 24.1% | HS 578T breast 49.9% | NCI/ADR-RES ovarian 50.5% | T-47D breast 13% | BT-549 breast 40.5% | MDA-MB-435 melanoma 43.4% | SW-620 colon 61.5% | MCF7 breast 43.8% | HCT-116 colon 28.1% | HCC-2998 colon 76.3% | KM12 colon 29.8%

Cn1ccc(Cc2cnc(N)s2)n1
inactive: SR leukemia 88.7% | RPMI-8226 leukemia 101% | OVCAR-8 ovarian 94.5% | OVCAR-5 ovarian 106% | OVCAR-4 ovarian 99.4% | SK-OV-3 ovarian 99.7% | IGROV1 ovarian 111% | OVCAR-3 ovarian 106% | HS 578T breast 93.5% | NCI/ADR-RES ovarian 102% | T-47D breast 101% | BT-549 breast 102% | MDA-MB-435 melanoma 101% | SW-620 colon 98.9% | MCF7 breast 101% | HCT-116 colon 108% | HCC-2998 colon 100% | KM12 colon 103%

Cc1nc(Nc2ccc(S(=O)(=O)Nc3cc(C)on3)cc2)c2ccccc2n1
inactive: SR leukemia 111% | RPMI-8226 leukemia 111% | OVCAR-8 ovarian 104% | OVCAR-5 ovarian 101% | OVCAR-4 ovarian 105% | SK-OV-3 ovarian 93% | IGROV1 ovarian 96.9% | OVCAR-3 ovarian 103% | HS 578T breast 108% | NCI/ADR-RES ovarian 107% | T-47D breast 89.1% | BT-549 breast 120% | MDA-MB-435 melanoma 101% | SW-620 colon 109% | MCF7 breast 91.9% | HCT-116 colon 109% | HCC-2998 colon 107% | KM12 colon 103%

C[C@@H]1CC[C@@H]2[C@@H]1[C@H](OC(=O)/C=C/c1ccccc1)[C@]1(C3CCCCC3)C[C@@H](NC(=O)CO)[C@@]2(C)O1
inactive: SR leukemia 93.9% | RPMI-8226 leukemia 100% | OVCAR-8 ovarian 98.6% | OVCAR-5 ovarian 94.6% | OVCAR-4 ovarian 102% | SK-OV-3 ovarian 112% | IGROV1 ovarian 101% | OVCAR-3 ovarian 98.6% | NCI/ADR-RES ovarian 95.4% | T-47D breast 95% | BT-549 breast 98.6% | MDA-MB-435 melanoma 94.3% | SW-620 colon 90% | MCF7 breast 89.6% | HCT-116 colon 85.7% | HCC-2998 colon 95.4% | KM12 colon 103%
active: HS 578T breast 8.45%

Nc1ccc(CCCCc2ccccc2)c(Cl)c1
inactive: SR leukemia 92.7% | RPMI-8226 leukemia 85.4% | OVCAR-8 ovarian 94% | OVCAR-5 ovarian 96.7% | OVCAR-4 ovarian 84.4% | SK-OV-3 ovarian 98.7% | IGROV1 ovarian 87.2% | OVCAR-3 ovarian 94.3% | HS 578T breast 93.7% | NCI/ADR-RES ovarian 104% | T-47D breast 89.9% | BT-549 breast 91.9% | MDA-MB-435 melanoma 99.1% | SW-620 colon 92.3% | MCF7 breast 98.6% | HCT-116 colon 92.6% | HCC-2998 colon 113% | KM12 colon 101%
